SMN2 splice up: qHTS Assay for Enhancers of SMN2 Splice Variant Expression; AID 1458, 2008; Potency, µM (series often up to 46.1 µM), usual class: activators; HEK293 SMN2-luciferase splicing reporter, luminescence, 30-36 h; 210,000 tested, 2.8% active; also: nearly all actives have a fitted effect of over 55% in size
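HEK293 cells carry an SMN2 […]–luciferase reporter in which exon 7 inclusion puts luciferase in frame. Cells were plated 10-12 h before compound addition, then incubated 30-36 h at 37C. ONE-Glo luminescence was read; sodium butyrate at 4.5 mM final served as control.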
ELG1 genotox: qHTS screen for small molecules that induce genotoxicity in human embryonic kidney (HEK293T) cells expressing luciferase-tagged ELG1 | AID 504466, 2011 | 330,000 tested, 1.3% active | Potency, µM (titrated, usually from 46 µM), hits mostly activators | HEK293T ELG1-luciferase reporter, luminescence, 16 h; also: nearly all actives have a fitted effect of over 60% in size
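Genotoxic stress is detected as increased luminescence from luciferase-tagged ELG1 in HEK293T cells, measured with ONE-Glo after a 16 hr treatment at 37 °C.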
NPC1 prom act: qHTS Assay for NPC1 Promoter Activators. AID 485313, 2010. 320,000 tested, 2.4% active. Potency, µM (doses to about 9.22 µM), most hits filed as activators. Huh7 NPC1 promoter luciferase reporter, 24 h; also: nearly all actives have a fitted effect of over 60% in size
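Stable NPC1-promoter luciferase Huh7 line; cpd (DMSO) 24 h, 37 °C, 5% CO2; Amplite luciferase reagent 10 min RT; luminescence readout. qHTS format.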
KinaseGlo FLuc: Counterscreen for Luciferase (Kinase-Glo TM) Inhibition. Kinase-Glo luciferase, ATP luminescence, 8 min. Potency, µM (top dose mostly 38.3 µM), usual class: inhibitors. 200,000 tested, 0.28% active. AID 1379, 2008; also: nearly all actives have a fitted effect of over 60% in size
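Luminescence was the read-out, taken after 8-minute incubation at ambient temperature. Luciferase turned over luciferin with 10 uM ATP in imidazole pH 7.2 buffer containing KCl, MgCl2, Tween 20 and BSA.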
FLuc counter: qHTS profiling assay for firefly luciferase inhibitor/activator using purifed enzyme and Km concentrations of substrates (counterscreen for miR-21 project). Potency, µM (doses to about 57.5 µM), hits mostly inhibitors. 360,000 tested, 6.9% active. purified FLuc, Km substrates, luminescence inhibition. Luciferin 4-monooxygenase (Photinus pyralis), P08659; also: nearly all actives have a fitted effect of over 55% in size
Target sequence (P08659 whole entry, looked up): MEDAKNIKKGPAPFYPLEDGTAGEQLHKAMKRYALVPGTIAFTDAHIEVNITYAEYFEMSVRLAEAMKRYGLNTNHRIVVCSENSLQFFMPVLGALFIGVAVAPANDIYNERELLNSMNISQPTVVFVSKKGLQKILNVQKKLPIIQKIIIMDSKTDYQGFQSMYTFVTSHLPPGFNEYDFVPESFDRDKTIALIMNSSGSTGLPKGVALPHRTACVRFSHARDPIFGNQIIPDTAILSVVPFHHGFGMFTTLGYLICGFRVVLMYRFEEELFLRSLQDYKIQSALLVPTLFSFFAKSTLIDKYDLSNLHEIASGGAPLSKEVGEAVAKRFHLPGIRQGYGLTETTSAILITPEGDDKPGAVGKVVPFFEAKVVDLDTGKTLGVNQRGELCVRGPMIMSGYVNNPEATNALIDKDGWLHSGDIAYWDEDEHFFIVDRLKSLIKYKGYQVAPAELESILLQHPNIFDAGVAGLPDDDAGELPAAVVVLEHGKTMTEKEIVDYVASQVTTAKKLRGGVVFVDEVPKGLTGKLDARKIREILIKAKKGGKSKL
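Biochemical qHTS of compounds, final roughly 60 µM downward over six points, against 10 nM purified firefly luciferase using Km concentrations of substrates (10 uM D-luciferin, 10 uM ATP) in Tris acetate pH 7.5 buffer; luminescence output.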
Rab9 prom act: qHTS Assay for Rab9 Promoter Activators; Huh7 Rab9 promoter-luciferase reporter, luminescence, 24 h; Potency, µM (highest dose often 9.22 µM), actives largely listed as activators; 320,000 tested, 2.8% active; AID 485297, 2010; also: nearly all actives have a fitted effect of over 60% in size
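Stable Rab9-luc Huh7, 1500 cells/well, 2 h settle; cmpd in DMSO, 24 h, 37 °C/5% CO2; luciferase reagent 10 min RT; luminescence.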
Hits are given with their value; – = inactive; ? = inconclusive; · = no result shown; ! = not confirmed by another sample; [ ] = another dose, or the depositor's remark. A selection: hits, their analogues and other compounds. The true share with any hit is near 7.3%. Calls follow the shape of the dose curve; as a rule, active = well fitted curve in the direction sought with a large enough effect; inconclusive = small, poorly fitted or top-dose-only effect, or another doubt; inactive = no such curve, though single readings can be large; an effect the other way counts as inactive or inconclusive.

SMILES	SMN2 splice up	ELG1 genotox	NPC1 prom act	KinaseGlo FLuc	FLuc counter	Rab9 prom act
CC(=O)Nc1nc2c(s1)CCc1ccccc1-2	·	–[9.26 µM]	–	·	?	–
COc1ccc(/C=C/C(=O)NCC2COc3ccccc3O2)c(OC)c1 (stereo not given)	–	–	–	–	24µM	–
CCN(CC)c1ccc2cc(C(=O)Nc3ccccn3)c(=O)oc2c1	2.8µM	?	0.32µM	–	0.54µM	0.11µM
COc1ccc(N(C)S(=O)(=O)c2cccc(C(=O)OC(C(=O)Nc3cc(C)cc(C)c3)c3ccccc3)c2)cc1 (stereo not given)	16µM	–	–	–	–	–
CCC(=O)Nc1ccc(NC(=O)c2cc3ccccc3o2)cc1	?	–	?	–	?	?
CC1CCc2c(sc(NC(=O)c3ccc(-c4ccccc4[N+](=O)[O-])o3)c2C#N)C1 (stereo not given)	–	–	–	–	11µM	–
Cn1ccsc1=NC(=O)c1ccc(CS(C)(=O)=O)cc1	·	–	–	·	?	–
CCOC(=O)CN1C(=O)S/C(=C\c2ccc3c(c2)OCO3)C1=O	·	–	–	·	21.3µM	–
CCOc1ccc(Nc2ncnc3c2nc2n3CCCC2)cc1	·	·	·	·	15µM	·
O=c1c2ccccc2oc2ccc(NCCCn3ccnc3)cc12	·	?	1.4µM	·	1.7µM	1.1µM
COc1ccc(-c2cc(-c3ccccc3)nc(N3CCCC3)n2)cc1OC	?	–	–	–	?	–
Cn1c(-c2ccc3ccccc3n2)[n+](C)c2ccccc21	·	–	–	·	21µM	–
CCOc1ccc(CCNC(=O)c2cn(CC)c3ccc(S(=O)(=O)N4CCCCCC4)cc3c2=O)cc1OCC	–	·	·	·	–	·
CCn1c2ccccc2c2cc(NC(=O)c3cccc(OC)c3)ccc21	?	–	?	–	16.9µM	?
CC(Oc1ccccc1)C(=O)N=C1SC2CS(=O)(=O)CC2N1c1cccc(F)c1 (stereo not given)	·	–	–	·	–	–
CNc1nc(N)c([N+](=O)[O-])c(NCCO)n1	–	–	–	–	–	–
O=[N+]([O-])c1cccc(/C=C/c2ccccn2)c1	·	–	?	·	13.5µM	?
O=C(Nc1ccccc1)Nc1ccc(Cl)c([N+](=O)[O-])c1	–	–	–	–	19µM	–
Cc1ccc(NC(=O)c2cc(-c3cccc(O)c3)on2)cc1C	–	?	–	–	9.53µM	–
CN(C)S(=O)(=O)c1ccc(C(=O)Nc2c(C(=O)Nc3ccc(F)cc3)oc3ccccc23)cc1	–	·	·	·	–	·
Brc1ccccc1-n1nnc(-c2ccnc3ccccc23)n1	·	–	–	·	17µM	–
Cc1cccc(-c2noc(-c3c(C)noc3C)n2)c1	·	–	1.58µM	·	?	3.16µM
CCN(CC)c1ccc(NC(=O)COC(=O)CSc2ccc(Br)cc2C)cc1	–	–	–	–	–	–
Cc1ccc(OCCNC(=O)c2ccccc2O)cc1	·	–	–	·	?	–
COc1cccc(/C=N/NC(=O)c2cccc3ccccc23)c1	·	–	–	·	–	–
SMILES	SMN2 splice up	ELG1 genotox	NPC1 prom act	KinaseGlo FLuc	FLuc counter	Rab9 prom act
COc1ccccc1/C=C/C(=O)Nc1nc(N)n(-c2ccccc2)n1	·	–	–	·	19µM	–
Cc1ccc2nc3c(c(C(=O)OCC(=O)N(C)C4CCS(=O)(=O)C4)c2c1)CCCC3 (stereo not given)	–	–	–	–	–	–
CCSc1nsc(NC(=O)Nc2ccccc2F)n1	·	–	2.8µM	·	11µM	1.6µM
COC(=O)c1cccc(NC(=O)Nc2ccccc2OC)c1	·	?	–	·	12µM	?
O=C(NCC1CCCO1)c1cn(-c2ccccc2)nc1-c1ccccc1 (stereo not given)	·	–	–	·	6.7µM	–
N#Cc1ccc(NCC(=O)Nc2ccc3c(c2)OCCO3)cc1	–	–	–	–	?	–
Nc1nonc1C(=Nc1ccc(Br)cc1)NO	–	–	–	–	–	–
O=C(NCc1cccnc1)c1cc(-c2cccs2)on1	–	–	?	–	?	?
Nc1nc2ccc(OC(F)(F)F)cc2s1	?	–	10µM!	–	?	10µM!
Oc1sc(C=Nc2ccccc2)c2ccccc12	8.9µM	?	?	–	6µM	?
CCN1CCN(C(=O)/C=C/c2ccc3c(c2)OCO3)CC1	·	–	–	–	–	–
CCCc1ccc(-c2ccc(/C=C/C(=O)O)cc2)nc1	–	–	–	–	0.54µM	–
Brc1c(CSc2nc3ccccc3s2)nc2ncccn12	7.08µM	?	3.16µM	–	12µM	3.16µM
COc1ccc(Cc2nc3ccccc3n2C)cc1	–	–	–	–	–	–
CCOC(=O)CC(=O)COc1nc2cc3c(nc2o1)CCCC3	·	?	–	·	13.5µM	–
NC(=O)c1ccc(NC(=O)CCCN2C(=O)NC3(CCCC3)C2=O)cc1	·	–	–	·	–	–
CC(=O)OC1CC(C)N(C(=O)c2ccccc2)c2ccc(C)cc21 (stereo not given)	?	21µM	–	–	–	–
Cc1nc(-c2ccc([N+](=O)[O-])cc2)nc2[nH]ccc(=O)c12	·	?	1.12µM	·	5.36µM	1.12µM
CCCC/C(O)=C1\C(=O)CC(C)(C)CC1=Nc1ccc(N)cc1	–	–	–	–	–	–
CN1CCN(c2ccccc2NC(=S)NC(=O)c2cc3ccccc3o2)CC1	·	–	–	·	–	–
COc1ccc(-c2cc(C(=O)Nc3c(C)n(C)n(-c4ccccc4)c3=O)c3ccccc3n2)cc1OC	·	–	–	·	21.3µM	–
Cc1ccc(-c2nc3cc(NC(=O)C(C)C)ccc3o2)cc1	0.562µM	?	0.355µM	–	1.07µM	0.1µM
Cc1ccc(Cc2nc(-c3cccnc3)no2)cc1	–	–	–	–	?	–
COc1ccc(OC)c(/C=C/C(=O)OCC(=O)Nc2nnc(-c3ccccc3)o2)c1	·	–	–	·	–	–
CCc1ccc(/C=C/C(=O)c2ccc(N3CCOCC3)cc2)cc1	–	–	–	–	1.5µM	–
SMILES	SMN2 splice up	ELG1 genotox	NPC1 prom act	KinaseGlo FLuc	FLuc counter	Rab9 prom act
Cc1ccc(OCC(=O)Nc2ccc3c(c2)OCO3)c([N+](=O)[O-])n1	20µM	?	?	–	6µM	?
COc1ccc(NC(=O)c2cnn(-c3ccccc3)c2C)c(OC)c1	·	–	–	·	?	–
CN(C(=O)CCc1nnc(-c2ccc(-c3ccccc3)cc2)o1)C1CCOCC1	·	–	–	·	16.9µM	–
CCCCc1c(C)nc2cc(-c3ccco3)[nH]n2c1=O	·	?	?	·	12µM	?
Cc1cc2nc3c(c(=O)n2[nH]1)CCCC3	–	–	–	–	–	–
Fc1cccc(/C=N/Nc2nccnc2Cl)c1	·	?	?	·	21.3µM	?
Cn1c(C(=O)N2CCc3ccccc3C2)cc2oc3ccccc3c21	22µM	?	–	–	11µM	?
Cc1cc(C)c(S(=O)(=O)NCC(c2ccco2)N2CCOCC2)c(C)c1 (stereo not given)	·	·	·	·	–	·
O=C(NCc1ccc(F)cc1)C1CCCN(c2nc3ccsc3c(=O)s2)C1 (stereo not given)	–	–	–	–	–	–
O=C(Nc1ccc(F)cc1)c1cccc2ccccc12	·	–	–	·	?	–
CCN(CC)S(=O)(=O)c1ccc(Cl)c(NC(=O)COC(=O)/C=C/c2cc(OC)c(OC)c(OC)c2)c1	–	–	–	–	–	–

Screening data as filed in PubChem.
